Screens from PubChem BioAssay.
In the library only some 2.6% were active in any assay of this set; here they are far more common.
CCT modulator = modulators of cytosolic chaperonin (CCT/TRiC) activity; purified chaperonin ATPase assay, HTRF ADP detection, 30 min; 360,000 tested, 0.3% active; activity change, % (no concentration beside the values), hits read low; in the data active = activity change below about -30%; also: % is scaled to controls: 0 for no effect and ±100 for the full control effect
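We incubate TRiC, 40 or 20 nM final, with library compounds at 76 uM and 10 uM ATP for 30 min at 37 °C. ADP formed is detected with Transcreener HTRF reagents after 30 min at room temperature.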
Nrf2 block = inhibitors of Nrf2 signaling; 360,000 tested, 2.1% active; Potency, µM (doses to about 46 µM), for inactives: top-dose activity change, negative = inhibition, most hits filed as inhibitors; A549 ARE-Fluc reporter, luciferase luminescence, 18-24 h; also: potency is read from the fitted curve at half-maximal effect; % is scaled to controls: 0 for no effect and ±100 for the full control effect; nearly all actives have a fitted effect of over 60% in size
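Nrf2 function is reported as luminescence of an ARE-controlled luciferase in A549 cells. Compounds were tested at several concentrations, and a CellTiter-Fluor read on the same wells flagged cytotoxicity.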
Nrf2 activator = activates Nrf2 signaling | 410,000 tested, 0.31% active | Potency, µM (series often up to 46.1 µM), inactives show at the top dose activation, usual class: activators | AREc32 ARE-luciferase reporter (MCF7-derived line), luminescence, 24 h; also: potency is read from the fitted curve at half-maximal effect; % of control where 0% means no effect; nearly all actives have a fitted effect of over 65% in size
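Cells of the AREc32 ARE-luciferase line are plated in OPTI-MEM containing 5% FBS and left overnight at 37 deg C. Compounds are pinned in, incubation continues 24 hr, and firefly luciferase signal is then measured.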
TCR activator = T cell receptor activation; 330,000 tested, under 10 active; Potency, µM (top dose mostly 9.22 µM), inactives show at the top dose activation of IL-2 secretion, usual class: activators; primary human leukocytes, anti-CD3, IL-2 HTRF, 48 h; also: % of control where 0% means no effect
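Compounds are tested in HTS on primary human leukocytes co-incubated with a-CD3 beads for 48 hr. IL-2 output is measured by time-resolved FRET.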
A-T KAP1 phos = potential ataxia-telangiectasia treatments restoring KAP-1 phosphorylation; F2112 A-T fibroblasts, KAP-1 phosphorylation AlphaLISA; neocarzinostatin DNA damage 30 min before lysis; Potency, µM (top dose mostly 57.5 µM), for the others: top-dose activation, actives largely listed as activators; 320,000 tested, 0.19% active; also: potency is read from the fitted curve at half-maximal effect; % of control where 0% means no effect; nearly all actives have a fitted effect of over 45% in size
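hTERT-immortalized A-T patient fibroblasts (F2112), 500 cells/well in OPTI-MEM, 1% FBS, got compounds for 60 min, then NCS for 30 min at 37C. Lysates were then assayed for phospho-KAP-1 by AlphaLISA (anti-pKAP1 donor, anti-KAP1 acceptor beads), 6 hr at 25C.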
A549 tox = counter-screen for Nrf2 inhibitors: cytotoxicity in A549 cells | A549 ARE-Fluc cells, CellTiter-Fluor viability, 18-24 h | Potency, µM (series often up to 46 µM), for the others: at the highest dose activity change, negative = cytotoxicity, most hits filed as inhibitors | 390,000 tested, 0.16% active | AID 504648; also: potency is read from the fitted curve at half-maximal effect; % is scaled to controls: 0 for no effect and ±100 for the full control effect
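A549 ARE_Fluc cells in 5% FBS OPTI-MEM were exposed to compounds in concentration-response for 18-24 h at 37 deg C. Viability was read by CellTiter-Fluor fluorescence (Ex 405/Em 525) after 30 min, before the luciferase read.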
* = called active by the depositor; [ ] = dose if it differs, or a comment. Unless noted, calls follow the shape of the dose curve; as a rule, active = well fitted curve in the direction sought with a large enough effect; inconclusive = small, poorly fitted or top-dose-only effect, or another doubt; inactive = no such curve, though single readings can be large; an effect the other way counts as inactive or inconclusive.

How did O=C(Nc1cccc(C(F)(F)F)c1)Nc1ccc(N2CCCC2)c(S(=O)(=O)Nc2ccccc2Cl)c1 do in these assays?
CCT modulator: -3.8; Nrf2 block: 3.26µM*; Nrf2 activator: 0.2%; TCR activator: 1.9%[46.1 µM]; A-T KAP1 phos: 5.2%; A549 tox: inconclusive

Results for O=C(c1ccco1)c1cn(CCOc2ccc(F)cc2)c2ccccc12 ?
Nrf2 block: 23.1µM*; Nrf2 activator: 3.8%; A549 tox: -26.9%

How did CCOC(=O)c1c(C)[nH]c(C(=O)Nc2ccc3c(c2)OCO3)c1C do in these assays?
A-T KAP1 phos: 5.0%

How did CN(CC(=O)Nc1ccc(Cl)cc1F)S(=O)(=O)c1ccc2c(c1)n(C)c(=O)c(=O)n2C do in these assays?
Nrf2 block: 11.4%; Nrf2 activator: 0.9%; A549 tox: -1.5%

Results for CC(C)CNc1ncnc2oc(-c3ccco3)c(-c3ccco3)c12 ?
Nrf2 block: 16.4µM*; A549 tox: -13.8%

Results for CCOC(=O)c1cc2ccccc2n1C1CCN(C)CC1 ?
CCT modulator: 2.5; Nrf2 activator: -0.1%

What do the screens show for `O=C(CSCc1cccc(CSCC(=O)Nc2ccc3ccccc3c2)n1)Nc1ccc2ccccc2c1`?
CCT modulator: -0.5; Nrf2 block: 13µM*; Nrf2 activator: 0.5%; TCR activator: 0.8%; A-T KAP1 phos: 2.6%; A549 tox: -21.8%

What do the screens show for `O=C(O)c1cccc(-n2cnc3cccnc32)c1`?
Nrf2 block: 6.5%; Nrf2 activator: 0.6%; A549 tox: -0.2%

How did Cc1nc2c(C(=O)NCc3ccco3)cnn2c(C)c1Cc1ccc(F)cc1Cl do in these assays?
CCT modulator: -0.1; Nrf2 block: inconclusive; Nrf2 activator: 4.5%; TCR activator: -1.6%; A-T KAP1 phos: 6.6%; A549 tox: -19.2%

What do the screens show for `COc1ccc(-c2csc(NC(=O)c3ccco3)n2)cc1`?
CCT modulator: -1.9; Nrf2 block: inconclusive; Nrf2 activator: 9.4%; TCR activator: -1.3%[46.1 µM]; A-T KAP1 phos: 0.2%; A549 tox: 1.5%

What do the screens show for `Cc1cc(C)cc(NS(=O)(=O)c2ccc3[nH]cc(C(=O)NCc4ccccc4Cl)c(=O)c3c2)c1`?
Nrf2 activator: -0.8%; A549 tox: -26.4%

What do the screens show for `Cc1sc(NC(=O)Cc2ccc3c(c2)OCO3)nc1-c1ccc2c(c1)CCN2C(=O)c1cccc(F)c1`?
CCT modulator: -3.2; Nrf2 block: 7.31µM*; Nrf2 activator: 0.5%; TCR activator: -1.7%[46.1 µM]; A-T KAP1 phos: 9.6%; A549 tox: 11.0%

How did COc1ccc(S(=O)(=O)N2CCCCC2)cc1NCC(=O)Nc1ccc(C)cc1 do in these assays?
CCT modulator: -0.8; Nrf2 block: 16.4µM*; Nrf2 activator: -0.2%; TCR activator: -5.2%; A-T KAP1 phos: 31.0%; A549 tox: -9.0%

What do the screens show for `Cc1cccc(Cc2c(C)nc3c(C(=O)N4CCN(Cc5ccc6c(c5)OCO6)CC4)cnn3c2C)c1`?
CCT modulator: -3.0; Nrf2 block: 18.4µM*; Nrf2 activator: 2.5%; A-T KAP1 phos: -2.4%; A549 tox: -0.6%[1.84 µM]

How did Cc1ccc(NS(=O)(=O)c2c(C)[nH]c(=O)[nH]c2=O)c(C)c1 do in these assays?
CCT modulator: 1.4; Nrf2 block: -5.6%; Nrf2 activator: -0.3%; TCR activator: 3.9%; A-T KAP1 phos: 20.4%; A549 tox: -0.8%

What do the screens show for `O=S1(=O)N=C(Oc2ccc(Cl)cc2)c2ccccc21`?
Nrf2 block: -1.2%[65.3 µM]; A549 tox: -3.6%[65.3 µM]

How did CC(=O)c1cccc(NC(=O)C2CCCN(c3nnc(-n4cccc4)s3)C2)c1 (stereo not given) do in these assays?
Nrf2 block: -11.1%; Nrf2 activator: 8.6%; A549 tox: 5.8%

What do the screens show for `CCCC(=O)O[C@]1(C(=O)COC(C)=O)CC[C@H]2[C@@H]3C[C@H](F)C4=CC(=O)C=C[C@]4(C)[C@@]3(F)[C@@H](O)C[C@@]21C`?
CCT modulator: -1.9; Nrf2 block: inconclusive; Nrf2 activator: 0.2%; TCR activator: -0.7%; A-T KAP1 phos: -7.4%; A549 tox: -11.6%

How did c1ccc(-c2cnc(-c3ccccc3)nn2)cc1 do in these assays?
CCT modulator: -0.4; Nrf2 block: 2.7%; Nrf2 activator: 2.82µM*; TCR activator: 1.1%; A549 tox: 9.2%

Results for COc1ccc(CCNC(=O)CCn2c(=O)c3ccccc3n(Cc3ccccc3F)c2=O)cc1OC ?
Nrf2 block: inconclusive; Nrf2 activator: 0.1%; A549 tox: -12.8%

How did O=C(CCN1C(=O)/C(=C/c2ccccc2F)SC1=S)NCCCN1CCOCC1 do in these assays?
CCT modulator: 0.0; Nrf2 block: inconclusive; Nrf2 activator: 7.0%; TCR activator: -0.7%; A-T KAP1 phos: 0.8%; A549 tox: inconclusive

How did Fc1ccc2[nH]c3c(NCc4ccco4)ncnc3c2c1 do in these assays?
Nrf2 block: 11.6µM*; A549 tox: -11.0%

How did CCc1c(C)nc2ncnn2c1N1CCCC(C(=O)Nc2cc(F)ccc2C)C1 (stereo not given) do in these assays?
CCT modulator: 0.3; Nrf2 activator: -0.2%; TCR activator: -1.9%; A-T KAP1 phos: 4.9%; A549 tox: -0.6%

Results for Cc1cccc(C(=O)N2CCc3cc(-c4nc(NC(=O)CN5CCCC5)sc4C)ccc32)c1 ?
CCT modulator: -1.6; Nrf2 block: 3.5%; Nrf2 activator: -0.6%; TCR activator: -0.8%; A-T KAP1 phos: 0.2%; A549 tox: -3.6%

What do the screens show for `c1cc2cc(-c3c(-c4ccc5c(c4)OCO5)noc3-c3ccsc3)ccc2[nH]1`?
CCT modulator: -23.6; Nrf2 block: -15.8%; Nrf2 activator: 19.2%; TCR activator: 4.0%; A-T KAP1 phos: 5.9%; A549 tox: -2.7%

Results for COc1ccc(-c2c3c(=O)n(C)c(=O)n(C)c3cn2-c2ccc(O)cc2)cc1 ?
CCT modulator: -9.2; Nrf2 block: 4.2%; Nrf2 activator: -0.1%; TCR activator: 7.1%; A-T KAP1 phos: 31.6µM*; A549 tox: 0.3%

Results for COc1ccc(OC)c(NC(=O)CN2C(=O)CSc3ccc(S(=O)(=O)N4CCCC4)cc32)c1 ?
CCT modulator: 0.8; Nrf2 block: -10.9%; Nrf2 activator: 0.2%; TCR activator: 3.6%; A-T KAP1 phos: -5.9%; A549 tox: -0.8%

How did CCCSc1ncc(Cl)c(C(=O)N(Cc2ccc(Cl)cc2)Cc2ccco2)n1 do in these assays?
Nrf2 block: 20.6µM*; Nrf2 activator: 4.7%; A549 tox: -5.1%

How did O=C(Nc1nc(-c2ccccn2)cs1)c1ccccc1-n1cnnn1 do in these assays?
CCT modulator: -2.4; Nrf2 block: 5.8µM*; Nrf2 activator: -0.6%; TCR activator: 9.5%; A-T KAP1 phos: -8.2%; A549 tox: -18.7%
